{"source": "paper PMC7862700", "about": "“An all-to-all approach to the identification of sequence-specific readers for epigenetic DNA modifications on cytosine”", "test_in_all_cases": "DAPPL (digital affinity profiling via proximity ligation, sequencing); 10 mM Tris-HCl pH 7.5, 50 mM NaCl, 1 mM DTT, 4% glycerol, room temperature, 30 min; GST-TFs on glutathione beads, 16-mer random dsDNA library, 0.1% formaldehyde crosslink after washing; high values mean tight binding", "key": {"FEV": {"molecular_target": "T1, FEV (Homo sapiens, UniProt Q99581 1-238)", "T1 sequence": "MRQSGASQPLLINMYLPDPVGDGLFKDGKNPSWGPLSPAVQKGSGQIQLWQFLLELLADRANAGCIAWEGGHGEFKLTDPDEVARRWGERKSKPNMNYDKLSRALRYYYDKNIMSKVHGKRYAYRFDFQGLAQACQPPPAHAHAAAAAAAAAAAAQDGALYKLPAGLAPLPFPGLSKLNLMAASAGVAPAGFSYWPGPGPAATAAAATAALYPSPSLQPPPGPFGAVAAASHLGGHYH", "details": "protein: recombinant; tags: N-terminal GST; dsDNA, one strand shown", "summary_of_the_method": "(§1)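 Beads coated with glutathione captured GST-fused human transcription factors that had been expressed in yeast, and the factors were then given DNA barcodes and pooled with a tag-only sample. The pools were incubated with 200 nmole of a random double-stranded 16-mer DNA library in Tris/NaCl/DTT/glycerol buffer for 30 min at room temperature, washed, crosslinked with 0.1% formaldehyde and proximity-ligated with BsaI/T4 ligase at 37 °C for 1 h. PCR amplification and Illumina NextSeq500 sequencing came last. Binding signal is each hexamer's read frequency for a factor divided by its frequency for the tag-only sample.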"}, "ETV5": {"molecular_target": "ETV5 (Homo sapiens, UniProt P41161 1-510)", "sequence (P41161 whole entry)": "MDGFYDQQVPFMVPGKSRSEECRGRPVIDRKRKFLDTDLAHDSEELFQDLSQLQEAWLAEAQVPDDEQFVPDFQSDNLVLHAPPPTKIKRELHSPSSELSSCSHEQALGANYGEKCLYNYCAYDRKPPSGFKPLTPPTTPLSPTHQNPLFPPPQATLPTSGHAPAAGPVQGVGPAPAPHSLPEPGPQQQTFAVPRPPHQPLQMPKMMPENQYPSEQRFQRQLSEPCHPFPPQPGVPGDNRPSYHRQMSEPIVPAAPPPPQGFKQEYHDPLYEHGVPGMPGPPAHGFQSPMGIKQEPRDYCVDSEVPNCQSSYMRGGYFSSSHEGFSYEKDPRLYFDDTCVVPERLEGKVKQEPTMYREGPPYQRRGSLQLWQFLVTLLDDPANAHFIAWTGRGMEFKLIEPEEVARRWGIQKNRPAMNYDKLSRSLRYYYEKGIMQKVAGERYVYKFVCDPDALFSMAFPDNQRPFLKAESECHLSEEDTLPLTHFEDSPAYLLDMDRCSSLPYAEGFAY", "details": "protein: recombinant; tags: N-terminal GST; dsDNA, one strand shown", "summary_of_the_method": "as §1"}, "HSF1": {"molecular_target": "HSF1 (Homo sapiens, UniProt Q00613 1-529)", "sequence (Q00613 whole entry)": "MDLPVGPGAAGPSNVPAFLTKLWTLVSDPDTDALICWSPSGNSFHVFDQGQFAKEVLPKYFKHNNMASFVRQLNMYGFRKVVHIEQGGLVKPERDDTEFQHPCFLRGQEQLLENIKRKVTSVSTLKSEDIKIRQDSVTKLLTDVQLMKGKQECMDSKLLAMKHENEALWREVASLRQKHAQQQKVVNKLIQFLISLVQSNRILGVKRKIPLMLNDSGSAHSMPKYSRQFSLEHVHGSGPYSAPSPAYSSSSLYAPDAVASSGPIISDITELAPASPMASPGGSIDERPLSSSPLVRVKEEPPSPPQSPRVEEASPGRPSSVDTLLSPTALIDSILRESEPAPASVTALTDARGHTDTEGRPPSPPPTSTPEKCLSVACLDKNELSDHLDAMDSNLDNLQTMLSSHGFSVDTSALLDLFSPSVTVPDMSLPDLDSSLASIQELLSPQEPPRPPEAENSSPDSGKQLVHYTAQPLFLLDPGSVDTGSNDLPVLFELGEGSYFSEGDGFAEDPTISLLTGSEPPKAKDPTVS", "details": "protein: recombinant; tags: N-terminal GST; chain copies: 3; dsDNA, one strand shown", "summary_of_the_method": "as §1"}, "SPIC": {"molecular_target": "T2, SPIC (Homo sapiens, UniProt Q8N5J4 1-248)", "T2 sequence": "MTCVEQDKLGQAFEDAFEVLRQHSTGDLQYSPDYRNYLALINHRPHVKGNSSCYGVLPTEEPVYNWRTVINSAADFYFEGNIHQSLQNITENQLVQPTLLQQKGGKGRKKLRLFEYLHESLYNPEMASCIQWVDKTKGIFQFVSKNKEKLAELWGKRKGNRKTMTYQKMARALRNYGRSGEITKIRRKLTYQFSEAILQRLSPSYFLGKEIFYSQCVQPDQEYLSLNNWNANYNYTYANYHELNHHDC", "details": "protein: recombinant; tags: N-terminal GST; dsDNA, one strand shown", "summary_of_the_method": "as §1"}, "ELF4": {"molecular_target": "ELF4 (Homo sapiens, UniProt Q99607 1-663)", "sequence (Q99607 whole entry)": "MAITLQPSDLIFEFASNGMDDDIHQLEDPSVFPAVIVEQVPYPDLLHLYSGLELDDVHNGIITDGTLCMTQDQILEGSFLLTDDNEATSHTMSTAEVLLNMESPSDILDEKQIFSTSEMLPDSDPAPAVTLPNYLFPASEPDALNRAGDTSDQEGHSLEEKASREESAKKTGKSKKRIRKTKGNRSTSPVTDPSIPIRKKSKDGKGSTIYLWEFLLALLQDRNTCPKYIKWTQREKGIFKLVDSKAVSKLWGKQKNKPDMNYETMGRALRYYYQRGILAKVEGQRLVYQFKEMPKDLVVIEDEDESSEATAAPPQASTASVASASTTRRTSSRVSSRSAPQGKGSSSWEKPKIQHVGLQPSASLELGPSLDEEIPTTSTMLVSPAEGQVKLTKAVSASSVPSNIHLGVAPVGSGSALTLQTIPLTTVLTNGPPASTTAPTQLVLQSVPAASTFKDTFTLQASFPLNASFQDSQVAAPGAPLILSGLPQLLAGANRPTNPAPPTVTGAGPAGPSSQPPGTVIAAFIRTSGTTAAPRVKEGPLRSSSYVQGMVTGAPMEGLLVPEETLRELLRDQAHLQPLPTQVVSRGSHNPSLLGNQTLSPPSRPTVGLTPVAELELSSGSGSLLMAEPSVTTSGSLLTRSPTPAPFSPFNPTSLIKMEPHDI", "details": "protein: recombinant; tags: N-terminal GST; dsDNA, one strand shown", "summary_of_the_method": "as §1"}, "ELK4": {"molecular_target": "T3, ELK4 (Homo sapiens, UniProt P28324-2 1-405)", "T3 sequence": "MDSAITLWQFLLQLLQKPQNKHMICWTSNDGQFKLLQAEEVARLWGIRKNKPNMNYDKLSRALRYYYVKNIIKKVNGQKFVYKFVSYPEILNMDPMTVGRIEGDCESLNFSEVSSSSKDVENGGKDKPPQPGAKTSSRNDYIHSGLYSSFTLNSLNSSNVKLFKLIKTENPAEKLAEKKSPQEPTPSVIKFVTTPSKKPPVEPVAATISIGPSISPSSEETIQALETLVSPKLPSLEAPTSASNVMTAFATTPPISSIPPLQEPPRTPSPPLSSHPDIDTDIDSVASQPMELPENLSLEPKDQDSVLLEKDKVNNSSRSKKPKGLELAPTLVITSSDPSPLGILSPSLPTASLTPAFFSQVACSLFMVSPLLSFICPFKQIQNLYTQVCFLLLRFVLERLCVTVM", "details": "protein: recombinant; tags: N-terminal GST; dsDNA, one strand shown", "summary_of_the_method": "as §1"}, "ETV2": {"molecular_target": "T4, ETV2 (Homo sapiens, UniProt O00321 1-342)", "T4 sequence": "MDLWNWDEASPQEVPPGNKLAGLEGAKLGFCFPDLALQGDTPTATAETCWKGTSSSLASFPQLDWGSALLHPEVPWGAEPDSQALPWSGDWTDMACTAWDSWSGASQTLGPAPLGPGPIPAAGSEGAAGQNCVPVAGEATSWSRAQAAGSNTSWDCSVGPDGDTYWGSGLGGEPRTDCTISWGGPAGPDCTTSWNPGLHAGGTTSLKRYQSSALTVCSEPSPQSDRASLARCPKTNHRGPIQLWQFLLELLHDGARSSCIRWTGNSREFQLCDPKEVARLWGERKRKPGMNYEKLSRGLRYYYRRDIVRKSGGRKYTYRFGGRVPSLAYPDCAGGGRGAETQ", "details": "protein: recombinant; tags: N-terminal GST; dsDNA, one strand shown", "summary_of_the_method": "as §1"}, "ELF3": {"molecular_target": "T5, ELF3 (Homo sapiens, UniProt P78545 1-371)", "T5 sequence": "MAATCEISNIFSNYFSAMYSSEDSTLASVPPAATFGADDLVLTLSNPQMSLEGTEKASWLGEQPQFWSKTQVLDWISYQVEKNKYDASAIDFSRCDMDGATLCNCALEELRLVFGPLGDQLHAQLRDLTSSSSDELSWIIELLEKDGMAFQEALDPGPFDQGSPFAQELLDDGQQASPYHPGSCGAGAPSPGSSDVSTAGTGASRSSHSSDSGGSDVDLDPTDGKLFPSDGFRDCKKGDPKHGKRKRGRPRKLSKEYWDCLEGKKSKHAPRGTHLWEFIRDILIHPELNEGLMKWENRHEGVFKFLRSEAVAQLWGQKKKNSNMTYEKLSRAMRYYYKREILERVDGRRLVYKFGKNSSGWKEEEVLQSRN", "details": "protein: recombinant; tags: N-terminal GST; dsDNA, one strand shown", "summary_of_the_method": "as §1"}, "CRX": {"molecular_target": "CRX (Homo sapiens, UniProt O43186 1-299)", "sequence (O43186 whole entry)": "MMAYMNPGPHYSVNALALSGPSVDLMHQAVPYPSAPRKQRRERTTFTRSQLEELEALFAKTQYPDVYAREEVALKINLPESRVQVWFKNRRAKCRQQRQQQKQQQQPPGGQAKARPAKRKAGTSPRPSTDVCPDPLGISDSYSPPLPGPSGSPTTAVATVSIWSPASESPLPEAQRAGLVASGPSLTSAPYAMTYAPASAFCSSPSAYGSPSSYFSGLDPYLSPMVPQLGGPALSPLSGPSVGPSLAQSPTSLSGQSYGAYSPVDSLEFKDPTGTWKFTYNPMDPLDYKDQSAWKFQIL", "details": "protein: recombinant; tags: N-terminal GST; dsDNA, one strand shown", "summary_of_the_method": "as §1"}}, "data": [{"sequence": "CTCTCC", "values": [{"measurement": "binding signal", "setting": "FEV", "result": "1.32 fold enrichment (6-mer frequency, TF over GST control)"}, {"measurement": "binding signal", "setting": "ETV5", "result": "1.24 fold enrichment (6-mer frequency, TF over GST control)"}, {"measurement": "binding signal", "setting": "HSF1", "result": "1.32 fold enrichment (6-mer frequency, TF over GST control)"}, {"measurement": "binding signal", "setting": "SPIC", "result": "1.41 fold enrichment (6-mer frequency, TF over GST control)"}, {"measurement": "binding signal", "setting": "ELF4", "result": "1.5 fold enrichment (6-mer frequency, TF over GST control)"}, {"measurement": "binding signal", "setting": "ELK4", "result": "1.37 fold enrichment (6-mer frequency, TF over GST control)"}, {"measurement": "binding signal", "setting": "ETV2", "result": "1.32 fold enrichment (6-mer frequency, TF over GST control)"}, {"measurement": "binding signal", "setting": "ELF3", "result": "1.6 fold enrichment (6-mer frequency, TF over GST control)"}, {"measurement": "binding signal", "setting": "CRX", "result": "1.15 fold enrichment (6-mer frequency, TF over GST control)"}]}]}
